Results taken from PubChem BioAssay.

Test: small-molecule microarray binders of probe aNog, primary screen, biochemical, biotinylated probe, 635/667 nm fluorescence (AID 1115);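 note: probe is biotinylated aNog protein used at 0.15 µg/mL for 1 h at 4 C; z-score combines 667 nm fluorescence of each spot with its signal to noise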
Conditions: higher = more signal

Row | Structure (SMILES) | composite z-score
1 | COC(=O)[C@H](C)NC(=O)CCC1CC(OC(=O)NCCc2ccc(F)cc2)CC2(CCCC(COC(=O)NCCc3ccc(Cl)cc3)O2)O1 (stereo partly specified) | -0.299
2 | C=COC[C@H]1CN2[C@@H](CC[C@@H](C)[C@@H]2c2ccc(Br)cc2)C(=O)O1 | -0.0286
3 | CN1C(=O)C2C=CC(C(O)c3ccc(Br)cc3)N(N(c3ccccc3)c3ccccc3)C2C1=O (stereo unspecified) | 0.654
4 | COC(=O)[C@H](C)NC(=O)[C@@H](C)CO | 0.243
5 | O=C1[C@H]2[C@H]3[C@H](O)[C@H](O)CC(=NOCc4ccccc4)[C@@H]3CC[C@H]2C(=O)N1Cc1ccccc1 | 0.144
6 | CC(C)[C@@H](OCc1ccccc1)[C@H](C)C=NOC[C@@H](C)[C@H](OCc1ccccc1)C(C)C | -0.132
7 | CCOC(=O)[C@H](Cc1ccccc1)NC(=O)CCC1CC(OC(=O)NCc2ccc3c(c2)OCO3)CC2(CCCC(COC(=O)NCC3CCCCC3)O2)O1 (stereo partly specified) | -0.167
8 | COC(=O)[C@@H]1CC[C@H](C)[C@@H](c2ccc(C)cc2)N1C(=O)c1ccc(C=NOC[C@@H](O)COCc2ccco2)cc1 | -0.788
9 | Cc1cc2c(nc1C)CCCN2CC(O)CN1CCN(C)CC1 (stereo unspecified) | -0.23
10 | C=C(CCCC)C(=O)CC[C@@H](OC(C)=O)c1cccc(OCCO)c1 | -0.0381
11 | CCOC(=O)[C@H](Cc1ccccc1)NC(=O)CCC1CC(OC(=O)NCc2ccc3c(c2)OCO3)CC2(CCCC(COC(=O)NCC(c3ccccc3)c3ccccc3)O2)O1 (stereo partly specified) | -0.233
12 | C#CCCCON=C1C[C@@H](O)[C@@H](O)[C@@H]2[C@@H]3C(=O)N(c4cccc(Oc5ccccc5)c4)C(=O)[C@@H]3CC[C@@H]12 | -0.183
13 | CC(C)CON=C1C[C@@H](O)[C@@H](O)[C@@H]2[C@@H]3C(=O)N(C[C@@H]4CCCO4)C(=O)[C@@H]3CC[C@H]12 | -0.074
14 | CCN1C(=O)[C@H]2[C@H]3[C@H](O)[C@H](O)CC(=NO[C@@H]4O[C@H](CO)[C@@H](O)[C@H](O)[C@H]4O)[C@@H]3CC[C@H]2C1=O | -0.1
15 | COc1ccc(-c2ccc3c(n2)CCCN3CC(O)CN2CCCc3nc(C)c(C)cc32)cc1 (stereo unspecified) | 0.667
16 | CO[C@H]1O[C@H](CO)[C@@H](OC(=O)Nc2ccc3c(c2)OCO3)[C@H](OC(=O)Nc2ccccc2-c2ccccc2)[C@@H]1OC(=O)Nc1ccccc1-c1ccccc1 | 0.902
17 | COC(=O)CC1OC1[C@H](C)[C@@H](OC)C(C)C (stereo partly specified) | -0.487
18 | CO[C@@H]1COC(=O)CC=C[C@@H](C)[C@@H]2C=C[C@H](O)[C@@H](COC(=O)[C@H](C)NC(=O)CC=C[C@H]1C)O2 | -0.466

Row | Structure (SMILES) | composite z-score
19 | N#Cc1ccc(NN2C(C(O)c3cc(C(F)(F)F)cc(C(F)(F)F)c3)C=CC3C(=O)N(c4ccccc4)C(=O)C32)cc1 (stereo unspecified) | -0.753
20 | CCOC(=O)NN=C1C[C@@H](O)[C@@H](O)[C@@H]2[C@@H]3C(=O)N(C[C@@H]4CCCO4)C(=O)[C@@H]3CC[C@@H]12 | -0.0428
21 | COCCOC(=O)N1C(=O)[C@@]2(c3cc(C#CC4(O)CCCCCC4)ccc31)[C@H](C(=O)N1CCN(c3ncccn3)CC1)[C@H]1C(=O)O[C@H](c3ccccc3)[C@H](c3ccccc3)N1[C@@H]2c1ccc(OCCO)cc1 | 0.42
22 | C=CC[C@]1(C(=O)NCc2ccccc2)N=C(c2ccc(OCCCO)cc2)O[C@H]1c1ccccc1 | 0.257
23 | COc1ccc(O[C@H]2C=C[C@@H](c3ccccc3)O[C@@H]2COC(=O)CCC(C)=NOC(C)CN2CCCCc3nc(C)c(C)cc32)cc1 (stereo partly specified) | -0.158
24 | CO[C@@H]1COC(=O)CC=C[C@@H](C)[C@@H]2C=C[C@@H](O)[C@@H](COC(=O)CC=C[C@H]1C)O2 | -0.444
25 | CCOC(=O)[C@H](Cc1ccccc1)NC(=O)CCC1CC(OC(=O)NCCc2ccc(F)cc2)CC2(CCCC(COC(=O)NCC(c3ccccc3)c3ccccc3)O2)O1 (stereo partly specified) | -0.0496
26 | C[C@H]1CC[C@@H](C(=O)O)N[C@@H]1c1ccc(C#CCN(C)C)cc1 | -0.126
27 | O=C1NC(=O)C2C1C=CC(C(O)Cc1ccccc1)N2Nc1ccccn1 (stereo unspecified) | 0.342
28 | CCOC(=O)CCN1C(=O)[C@H]2[C@H]3[C@H](O)[C@H](O)CC(=NOC[C@@H](O)COCc4ccco4)[C@@H]3CC[C@H]2C1=O | -0.0381
29 | CC(C)(C)N1C(=O)[C@H]2[C@H]3[C@H](O)[C@H](O)CC(=NOCc4ccccc4)[C@@H]3CC[C@H]2C1=O | -0.352
30 | COC(=O)[C@@]1(Cc2ccccc2)[C@H]2c3cc(C(=O)N4CCCC4)n(Cc4ccccn4)c3C[C@H]2CN1C(=O)c1ccccc1 | 2.25
31 | C[C@@H](c1ccccc1)N1C(=O)[C@H]2[C@H]3[C@H](O)[C@H](O)CC(=NOC[C@@H](O)COCc4ccco4)[C@@H]3CC[C@H]2C1=O | -0.413
32 | COc1ccc(O[C@H]2C=C[C@@H](c3ccccc3)O[C@@H]2COC(=O)CCC(C)=NOCC[C@@H]2C=C[C@H](OC(C)=O)[C@@H](COC(C)=O)O2)cc1 | 0.0301
33 | O=C1[C@H]2[C@H]3[C@H](O)[C@H](O)CC(=NOC[C@@H](O)COCc4ccco4)[C@H]3CC[C@H]2C(=O)N1c1cccc(Oc2ccccc2)c1 | -0.0671
34 | COC(=O)CC=C[C@@H](C)[C@@H](C=NO[C@@H](C)c1cc(-c2c(C)cc(C)cc2C)no1)OC | 0.531
35 | COc1ccc(COC(=O)NN=C2C[C@@H](O)[C@@H](O)[C@@H]3[C@@H]4C(=O)N(Cc5ccc6c(c5)OCO6)C(=O)[C@@H]4CC[C@@H]23)cc1 | 0.175
36 | C[C@@H]1CCC2C(=O)N(Cc3ccccc3)C[C@@H](O)CN2[C@H]1c1ccc(Br)cc1 (stereo partly specified) | -0.0675
